Sampled rows, rich in hits. Any-hit rate of the full collection: about 2.4%.
CHRM1 PAM: human M1 muscarinic receptor positive allosteric modulators, primary screen, CHO-K1 cells, Fluo-8 calcium fluorescence, 1536-well; Muscarinic acetylcholine receptor M1 (Homo sapiens), P11229; CHO-K1 hM1, ACh EC20; 0% = ACh EC20, 100% = maximal ACh; activation, % at 3 µM; hit rate 0.088% among 360,000; AID 588819, 2011; in the data active means activation above about 19%, passing the limit was not always enough
Target sequence (P11229 whole entry, looked up): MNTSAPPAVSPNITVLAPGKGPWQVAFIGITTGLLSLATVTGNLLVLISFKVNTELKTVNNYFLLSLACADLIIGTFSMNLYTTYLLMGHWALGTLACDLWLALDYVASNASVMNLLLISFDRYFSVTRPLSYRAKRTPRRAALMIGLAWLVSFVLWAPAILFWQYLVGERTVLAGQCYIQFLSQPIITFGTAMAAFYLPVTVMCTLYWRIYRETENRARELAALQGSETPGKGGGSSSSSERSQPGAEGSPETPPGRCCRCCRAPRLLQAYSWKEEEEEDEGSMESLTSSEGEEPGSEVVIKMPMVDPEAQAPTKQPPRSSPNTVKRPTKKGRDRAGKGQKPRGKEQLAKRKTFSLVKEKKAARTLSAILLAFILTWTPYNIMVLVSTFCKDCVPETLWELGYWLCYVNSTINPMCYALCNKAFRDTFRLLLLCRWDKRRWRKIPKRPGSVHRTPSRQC
CHRM1 agonist: human M1 muscarinic receptor agonists, primary screen, Fluo-8 calcium fluorescence, CHO-K1 cells, HTS; AID 588814, 2011; CHO-K1 hM1, agonist mode; 0% DMSO, 100% acetylcholine EC100; activation, % at 3 µM; hit rate 0.33% among 360,000;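 active means activation above the run's mean compound activation plus 3 SD, cut at about 16% in these data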;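 further: peak over basal fluorescence ratio within a 140 s kinetic read after compound addition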
M1 antag: human M1 muscarinic receptor antagonists, primary screen, CHO-K1 cells, Fluo-8 calcium fluorescence, 1536-well; CHO-K1 hM1, ACh EC80 antagonist; inhibition, % at 3 µM; hit rate 1.3% among 360,000;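 active means percent inhibition above its own plate's cutoff, namely the mean of that plate's compound wells plus 3 SD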;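 further: peak over basal fluorescence ratio during 140 s after agonist addition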
CHO-K1 Ca antag: nonselective inhibitor or artifact in parental CHO-K1 cells | ATP-induced calcium, Fluo-8 fluorescence | inhibition, % at 3 µM | hit rate 0.6% among 360,000 | AID 602250;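 active means inhibition above a per-plate cutoff, the plate's mean sample inhibition plus 3 SD, cut at about 24% in these data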
M1 ag parental: counter-screen for M1 agonists: effect in parental CHO-K1 cells; Fluo-8 calcium fluorescence; scaled to maximal ATP response, vehicle zero; AID 602248, 2012; activation, % at 3 µM; hit rate 0.48% among 360,000; in the data active means activation above about 15%;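 further: untransfected CHO-K1 host cells lacking M1 receptor as counterscreen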
M1 PAM parental: nonselective calcium activators in parental CHO-K1 cells, primary screen, counter-screen for M1 PAM project, cell-based, Fluo-8 calcium fluorescence, full deck, 1536-well; ATP EC20; 0% at ATP EC20, 100% at ATP max; activation, % at 3 µM; hit rate 0.02% among 360,000;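 active means activation above the run cutoff, the mean activation of all test compounds plus 3 SD, cut at about 40% in these data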;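 further: peak over basal fluorescence ratio in a 140 s read after ATP addition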
Of the large screens only hits and unclear results are named; the others gave an inactive call.

CCCCCCn1cc(C(=O)O)c(=O)c2ccccc21	CHRM1 agonist 32
CCN1CCN(c2cc(C(C)(C)C)nc3c(-c4ccccc4)c(C)nn23)CC1	M1 ag parental 17.8
Cc1cc(C(=O)CSc2nc3ccccc3c(=O)[nH]2)c(C)n1CC1CCCO1 (stereo not drawn)	CHO-K1 Ca antag 24, M1 ag parental 17
Cc1cc(C(=O)NNC(=O)c2sccc2C)c(C)o1	none
COC(=O)C1CCN(Cc2ccc(C)cc2)CC1	none
O=C(c1cc(COc2ccc3ncccc3c2)on1)N1CCCCCC1	none
O=C(Nc1ccccn1)c1ccc(CN(c2ccccc2)S(=O)(=O)c2ccccc2)cc1	none
CC(C)(C)OC(=O)CNC(=O)c1[nH]cnc1C(=O)Nc1ccc(CNC(=O)OC(C)(C)C)cc1	M1 antag 52.5
Cc1cc(C)nc(/N=C(\N)Nc2ccc(CC(=O)OC(C)C)cc2)n1	M1 antag 58.9, CHO-K1 Ca antag 44.6, M1 ag parental 37.5
NS(=O)(=O)c1ccc(CCNC(=O)c2ccc3c(c2)N(Cc2ccccc2)CCS3)cc1	M1 antag 37
Clc1ccc(C[n+]2cc(-c3ccccc3)n3c2CCCCC3)c(Cl)c1	none
COc1ccc(NC(=O)CN2CCN(c3nc(-c4ccc(F)cc4)cs3)CC2)c(OC)c1	M1 PAM parental 53.2
CNc1nc2cc([N+](=O)[O-])c([N+](=O)[O-])cc2nc1NC	M1 antag 30, CHO-K1 Ca antag 39, M1 ag parental 18
CC(C)CN1CCN(CCCOC(=O)Nc2cccc3ccccc23)CC1C (stereo not drawn)	M1 antag 32
O=C(COC(=O)Cc1ccc(Cl)cc1)NC1CCCC1	none
CC(=O)NC(C)(c1ccccc1)c1nc(/C=C/c2ccccc2)cs1 (stereo not drawn)	none
CCCNC(=O)c1ccc2nc(-c3ccccc3)c(-c3ccccc3)nc2c1	none
Cc1ccc(S(=O)(=O)CC2CSc3nnc(C)c(=O)n32)cc1 (stereo not drawn)	none
CCC(=O)N(Cc1cc(=O)[nH]c2ccccc12)c1ccccc1	M1 antag 31.2
CCOC(=O)Nc1ccc2c(c1)N(C(=O)CCN1CCN(C)CC1)c1ccccc1S2	none
O=C(Nc1ccc(S(=O)(=O)N2CCCC2)cc1)c1ccccc1	none
O=C1CC(N2CCN(C/C=C/c3ccccc3)CC2)C(=O)N1CCc1ccccc1 (stereo not drawn)	M1 ag parental 16
Cc1ccccc1N1CCN(CCCN2C(=O)CC(=C(c3ccccc3)c3ccccc3)C2=O)CC1	M1 antag 95
O=C(c1ccc(Cl)cc1)C1CCCN(Cc2cnn(-c3ccccc3)c2)C1 (stereo not drawn)	none
O=C(OCC(=O)N1CCN(c2ccc(F)cc2)CC1)c1cnc2ccccc2n1	none
Cc1cccc(C(=O)N2CC(=O)Nc3ccc(F)cc3C2c2ccc(F)cc2)c1 (stereo not drawn)	none
Cc1cc2cc(CNC(=O)c3ccc(S(=O)(=O)N4CCCC4)cc3)ccc2n1C	M1 antag 73
CCOC(=O)c1cccc(C2=CC(=O)C[C@H](c3ccc(OC)cc3)C2)c1	none
O=C(CN1CCN(Cc2ccccc2Cl)CC1)N/N=C/c1ccco1	M1 ag parental 17.5
CCOC(=O)C1[C@H]2C(=O)N(C(C)c3ccc(OC)cc3)C[C@]23C=C[C@H]1O3 (stereo partly drawn)	M1 antag 69
COc1cc(CN(C)CC2CCCN(CCc3ccccc3F)C2)cc(Cl)c1OC (stereo not drawn)	M1 antag 74
COc1ccc2ccccc2c1CNC(C)c1ccccc1 (stereo not drawn)	none
CCOC(=O)C1(Cc2ccc(OC)cc2)CCN(S(C)(=O)=O)CC1	none
COc1ccc(Cc2c(C(C)(C)C)nc3cc(C)c(Br)c(C)n23)c(C)c1	none (no result: CHRM1 PAM, CHRM1 agonist, M1 antag)
OC(CNCCNc1ncccc1C(F)(F)F)COc1ccc(F)cc1 (stereo not drawn)	CHRM1 agonist 40
CC1CN(Cc2nc3c(c(=O)n(C)c(=O)n3C)n2CCN2CCOCC2)CC(C)O1 (stereo not drawn)	none
COC(=O)C(CCSC)NC(=O)c1cc2c(n(-c3ccccc3)c1=O)CC(C)(C)CC2=O (stereo not drawn)	CHO-K1 Ca antag 26.9
O=C1/C(=C/c2cccnc2)Sc2ccccc21	CHRM1 PAM 25
Cc1cc(NCCCCCCCNc2cc(C)nc3cc([N+](=O)[O-])ccc23)c2ccc([N+](=O)[O-])cc2n1	M1 antag 33.7
CC(C)OC(=O)Nc1ccc2c(c1)N(C(=O)N1CCN(C)CC1)c1ccccc1CC2	M1 antag 78
O=C(Nc1cccnc1)c1ccc2nc(-c3ccccc3)c(-c3ccccc3)nc2c1	M1 ag parental 16.7
CCOC(=O)c1cccc(N/C=C/C(=O)c2ccc(OC)c(OC)c2)c1	M1 antag 29
O=C(CN1CCCC1)N1c2ccccc2Sc2ccccc21	M1 antag 97.0
CC(C)c1ccc2c(c1)C1(NN=C(c3ccccc3)S1)C(=O)N2 (stereo not drawn)	M1 antag 30.4
COc1cc(OC)cc(C(=O)N[C@H](C(=O)OCC(=O)N2CCN(S(=O)(=O)c3ccc(C)cc3)CC2)C(C)C)c1	none
O=C(CCn1c(=S)oc2ccccc21)Nc1ccccc1F	CHO-K1 Ca antag 26
C[C@@]12C(=O)N(c3ccc(F)cc3)C(=O)N1[C@@H]1c3ccccc3OC[C@@H]1[C@H]2c1ccccc1	none
Cc1nc(NC(=O)CSc2ccc(-c3nc4ccccc4[nH]3)cn2)sc1C	M1 ag parental 16.0
c1ccc2c(c1)CSc1ccccc1N2	none
O=[N+]([O-])c1ccc(N=Nc2c(Cl)cc(O)cc2Cl)cc1	M1 antag 31.9, CHO-K1 Ca antag 39.5, M1 ag parental 17.4
CCOC(=O)C1(CCc2ccccc2)CCN(Cc2ccc(C(=O)OC)cc2)CC1	none
CCOc1ccc(NC(=O)CN2CCN(C3c4ccccc4-c4ccccc43)CC2)cc1	none
O=C(CSc1cccc[n+]1[O-])Nc1c(Br)cc([N+](=O)[O-])cc1Br	none
